Reference: PubChem BioAssay (NCATS)
Records with an inconclusive call do not appear. Active and inactive are the calls of the source. The call rests on the fitted dose curve; in most records, active means well fitted inhibition curve with a large enough effect; inconclusive means small, poorly fitted or top-dose-only effect; inactive means flat fitted curve, though single readings scatter.

target: Luciferin 4-monooxygenase (Photinus pyralis) (UniProt P08659); assay: Biochemical firefly luciferase enzyme assay for NPC (AID 624030);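 further: purified P. pyralis luciferase at 10 nM with luciferin and ATP substrate; nearly all actives have a fitted effect of over 70% in size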; conditions: purified P. pyralis luciferase, luminescence, 5 min; series mostly up to 58.6 µM
Summary of the method: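 Counter-screen for direct inhibition of the luciferase enzyme by approved-drug library compounds, run at 10 nM enzyme in 50 mM Tris acetate (final). Luminescence was read within 5 min of enzyme-buffer addition and normalized to PTC124 versus DMSO (0%).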

Sequence of Luciferin 4-monooxygenase (Photinus pyralis) (P08659 whole entry, looked up): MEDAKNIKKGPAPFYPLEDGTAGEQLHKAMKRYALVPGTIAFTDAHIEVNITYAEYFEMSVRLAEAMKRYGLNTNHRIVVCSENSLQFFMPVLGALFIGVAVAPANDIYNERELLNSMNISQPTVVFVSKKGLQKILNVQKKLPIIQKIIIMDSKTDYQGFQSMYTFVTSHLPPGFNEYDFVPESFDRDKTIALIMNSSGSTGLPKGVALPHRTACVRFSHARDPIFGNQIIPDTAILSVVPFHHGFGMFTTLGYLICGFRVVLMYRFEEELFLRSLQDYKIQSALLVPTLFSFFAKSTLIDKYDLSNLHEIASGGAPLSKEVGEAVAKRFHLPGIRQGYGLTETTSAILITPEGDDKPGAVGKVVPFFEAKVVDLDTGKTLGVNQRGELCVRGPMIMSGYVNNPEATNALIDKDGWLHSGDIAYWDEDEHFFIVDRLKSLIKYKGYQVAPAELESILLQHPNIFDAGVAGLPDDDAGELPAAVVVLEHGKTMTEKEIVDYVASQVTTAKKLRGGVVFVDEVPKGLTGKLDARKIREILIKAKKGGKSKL

Potency, inactive:
CC(=O)OCC(=O)[C@@]1(O)[C@H](C)C[C@H]2C3C[C@H](F)C4=CC(=O)C=CC4(C)C3[C@@H](O)CC21C (stereo partly specified)
CO/N=C1/CC2(CC3CC(C/C=C(/C)CC(C)/C=C\C=C4\COC5C(O)C(C)=CC(C(=O)O3)C45O)O2)OC(/C(C)=C/C(C)C)C1C (stereo unspecified)
O=CC(O)C(O)C(O)C(O)CO (stereo unspecified)
O=C(CO)[C@@H](O)C(O)[C@@H](O)CO (stereo partly specified)
CO[C@]1(NC(=O)Cc2cccs2)C(=O)N2C(C(=O)O)=CC(COC(N)=O)S[C@H]21 (stereo partly specified)
C[N+](C)(CCOc1ccccc1)Cc1cccs1 (tested in a mixture with another compound)
CC(=O)CC/C=C(\C)CC/C=C(/C)CC/C=C(\C)CCC=C(C)C
CC1(C)SC2C(NC(=O)C(c3ccccc3)S(=O)(=O)O)C(=O)N2C1C(=O)O (stereo unspecified)
CC12C=CC(=O)C=C1CCC1C2C(O)CC2(C)C1CCC2(O)C(=O)COC(=O)CCC(=O)O (stereo unspecified)
CCCC(=O)O[C@]1(C(=O)COC(=O)CC)[C@@H](C)C[C@H]2[C@@H]3CCC4=CC(=O)C=C[C@@]4(C)[C@@]3(F)[C@H](O)C[C@@]21C
CCOC(=O)[C@H](CCc1ccccc1)NC(C)C(=O)N1CC2(CC1C(=O)O)SCCS2 (stereo partly specified)
CC(C)(C)NC(=O)[C@H]1CC[C@H]2[C@@H]3CC=C4C=C(C(=O)O)CC[C@@]4(C)[C@H]3CC[C@]12C
CCC[C@H]1C[C@H](C(=O)NC(C(C)Cl)C2O[C@@H](SC)C(OP(=O)(O)O)[C@@H](O)[C@@H]2O)N(C)C1 (stereo partly specified)
O=C(CO)NCCCOc1cccc(CN2CCCCC2)c1
O=S(=O)(O)OCC1OC(COS(=O)(=O)O)(C2(OS(=O)(=O)O)OC(CO)C(OS(=O)(=O)O)C(OS(=O)(=O)O)C2OS(=O)(=O)O)C(OS(=O)(=O)O)C1OS(=O)(=O)O (stereo unspecified)
COc1cc([C@@H]2c3cc4c(cc3[C@@H](O[C@@H]3O[C@H]5CO[C@H](C)O[C@H]5[C@H](O)[C@@H]3O)[C@H]3COC(=O)[C@H]23)OCO4)cc(OC)c1OP(=O)(O)O
